# Bioassay records as filed in PubChem.
# IDE exosite FP: displaces the probe from the exo-site of human IDE; purified IDE, FL-6b probe fluorescence polarization; stronger effect = lower value; z-score at 20 µM; actives 6.3% (n = 17,000);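 active = z-score of -3 or lower, meaning strong loss of probe binding signal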;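 also: His-tagged human IDE residues 42-1019 made in E. coli with 30 nM FL-6b probe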
# Numbers without * were called inactive; ! = not confirmed by another sample. This is one part of a sample in which hits are shown more often than they occur.
SMILES,IDE exosite FP
COCC#Cc1ccc([C@@H]2[C@@H](CO)N3CCCCN(C(=O)NC4CCCC4)C[C@@H]23)cc1,-0.995
Cc1ccccc1-c1ccc([C@@H]2[C@H](CO)N3CCCCN(C(=O)Nc4ccc(F)cc4)C[C@@H]23)cc1,-10.6*
COc1cccc(C#Cc2ccc([C@@H]3[C@@H](CO)N4C(=O)CN(C(=O)c5ccncc5)C[C@H]34)cc2)c1,-1.49
COc1cccc(NC(=O)Nc2ccc3c(c2)C(=O)N(C)C[C@H](OC)[C@H](C)CN[C@H](C)CO3)c1,1.65
O=C(CC1CC1)N1CC(=O)N2[C@@H](CO)[C@@H](c3ccc(C#Cc4ccccc4)cc3)[C@@H]2C1,-10.9*
CN1C(=O)c2cc(NC(=O)C3CCOCC3)ccc2OC[C@@H]2O[C@@H](CC(=O)NCC3CCCCC3)CC[C@@H]21,0.0604
COc1ccc2c3c([nH]c2c1)[C@@H](CO)N(C)CC31CCN(C(=O)c2ccccn2)CC1,-0.624
O=C(C[C@@H]1CC[C@H](NS(=O)(=O)c2ccc(F)cc2)[C@@H](CO)O1)N1CCN(c2ccccc2)CC1,-0.792
O=C(C1CCC1)N1CCCCN2[C@H](CO)[C@H](c3ccc(C#CC4(O)CCCC4)cc3)[C@H]2C1,1.51
Cc1noc(C)c1NC(=O)N(C)C[C@@H]1Oc2cc(C#CCN(C)C)ccc2S(=O)(=O)N([C@@H](C)CO)C[C@@H]1C,0.173
CN1CCCCN2[C@H](CO)[C@@H](c3ccc(C#CC4(O)CCCC4)cc3)[C@H]2C1,3.32
OC[C@@H]1[C@@H](c2ccc(C#Cc3ccccc3)cc2)[C@H]2CN(Cc3cncnc3)CCCCN12,0.194
CNC[C@H]1OCCCC[C@@H](C)Oc2ccc(NC(=O)Nc3ccc(OC)cc3)cc2C(=O)N([C@@H](C)CO)C[C@H]1C,1.51
COc1cccc(CN2CCCCN3[C@@H](CO)[C@H](c4ccc(C#Cc5cccnc5)cc4)[C@@H]3C2)c1,3.82
O=C(NC1CCCC1)N1CC(=O)N2[C@H](CO)[C@@H](c3ccc(-c4cccnc4)cc3)[C@@H]2C1,-12.2*
N#C[C@H]1[C@@H](c2ccc(C#Cc3cccc(F)c3)cc2)[C@H](CO)N1C(=O)C1CCCC1,1.42
CN1CCN(C(=O)C[C@@H]2CC[C@@H]3[C@@H](COc4ccc(NC(=O)C5CCOCC5)cc4C(=O)N3C)O2)CC1,-0.354
CN(C)C(=O)c1ccc(-c2ccc([C@H]3[C@@H](C#N)N(C(=O)Cc4ccccn4)[C@@H]3CO)cc2)cc1,1.61
C[C@@H]1CCCCO[C@H](CN(C)Cc2ccncc2)[C@H](C)CN([C@H](C)CO)C(=O)c2cc(NC(=O)Cc3ccccc3)ccc2O1,0.98
Cc1noc(C)c1S(=O)(=O)Nc1ccc2c(c1)CC(=O)N([C@@H](C)CO)C[C@H](C)[C@@H](CN(C)Cc1ccc(Oc3ccccc3)cc1)O2,-4.3*
CCCNC(=O)N1CC2(C1)CN(S(C)(=O)=O)[C@H](CO)c1c2c2ccc(OC)cc2n1C,1.33
COc1ccccc1NC(=O)N1CC(=O)N2[C@H](C1)[C@@H](c1ccc(C#CCC(C)C)cc1)[C@@H]2CO,2
CC(=O)N1[C@@H](CO)[C@@H](c2ccccc2)[C@@H]1CN(C)S(=O)(=O)c1ccccc1,-0.194
CCC(=O)N1CCCCN2[C@H](CO)[C@@H](c3ccc(C#Cc4ccccc4)cc3)[C@@H]2C1,-9.16*
CC(C)C#Cc1ccc([C@H]2[C@@H](CO)N(C(=O)C3CC3)[C@H]2CNC(=O)C2CC2)cc1,3.15
SMILES,IDE exosite FP
COCC(=O)N1CC2(C1)CN(S(C)(=O)=O)[C@@H](CO)c1c2c2ccc(OC)cc2n1C,-2
COc1ccc(-c2ccc([C@@H]3[C@@H](CO)N4C(=O)CN(C(=O)C5CCC5)C[C@H]34)cc2)cc1,-0.21
O=C(NC1CCCC1)N[C@H]1C=C[C@@H](CC(=O)N2CCOCC2)O[C@H]1CO,0.617
COc1cccc(-c2ccc([C@H]3[C@@H](CO)N4C(=O)CN(C(=O)C5CCC5)C[C@@H]34)cc2)c1,-6.99*
COc1cccc(-c2ccc([C@H]3[C@@H](CO)N4C(=O)CN(C(=O)c5ccncc5)C[C@@H]34)cc2)c1,-8.55*
O=S(=O)(c1cccs1)N1CCCCN2[C@@H](CO)[C@@H](c3ccc(/C=C/c4ccccc4)cc3)[C@@H]2C1,-3.18*
O=C(c1cccnc1)N1CCCCN2[C@@H](CO)[C@@H](c3ccc(C#Cc4cccnc4)cc3)[C@@H]2C1,0.377
CN(C)CC(=O)N1CCCCN2[C@@H](CO)[C@@H](c3ccc(-c4ccccc4)cc3)[C@@H]2C1,-0.783
COc1ccccc1-c1ccc([C@@H]2[C@@H](CO)N(C(=O)CN(C)C)[C@H]2C#N)cc1,-15*
CN(C)CC(=O)N1CC2(C1)[C@H](c1ccccc1)[C@H](CO)N2Cc1cc(F)ccc1F,-0.475
C[C@@H]1CN([C@@H](C)CO)C(=O)c2ccccc2-c2ccccc2CO[C@H]1CN(C)C(=O)c1cc(Cl)cc(Cl)c1,-0.42
COCC(=O)N1CC(=O)N2[C@@H](CO)[C@@H](c3ccc(-c4ccccc4F)cc3)[C@@H]2C1,-1.07
CN1C(=O)c2cc(NC(=O)Nc3ccccc3Cl)ccc2OC[C@@H]2O[C@H](CC(=O)O)CC[C@@H]21,-0.562
O=S(=O)(NC[C@H]1N[C@H](CO)[C@@H]1c1ccccc1)c1ccccc1,2.42
Cc1cccc(S(=O)(=O)N2CCCCN3[C@H](CO)[C@@H](c4ccc(C#C[C@H](C)O)cc4)[C@H]3C2)c1,3.74
CN(C)CCCNC(=O)C[C@H]1CC[C@@H]2[C@H](COC[C@@H](O)CN2Cc2cccc(C(F)(F)F)c2)O1,0.458
O=C(C1CC1)N1CC(=O)N2[C@H](C1)[C@H](c1ccc(C#Cc3cccc(F)c3)cc1)[C@@H]2CO,-6.09*
CCCNC(=O)N1CC(=O)N2[C@H](CO)[C@H](c3ccc(C#Cc4ccccc4)cc3)[C@H]2C1,-1.12
CO[C@H]1CN(C)C(=O)c2cc(NC(=O)c3cnccn3)ccc2OC[C@@H](C)NC[C@@H]1C,2
CCCC#Cc1ccc([C@H]2[C@H](CO)N3C(=O)CN(C(=O)Nc4ccccc4F)C[C@@H]23)cc1,-2.6
OC[C@@H]1[C@@H](c2ccc(C#Cc3ccccc3)cc2)[C@@H]2CN(Cc3ccccn3)CCCCN12,-8.65*
COCC#Cc1ccc([C@@H]2[C@H](CO)N3C(=O)CN(C(=O)CN4CCOCC4)C[C@@H]23)cc1,0.781
O=C(CN1CCOCC1)N1CC[C@@H]2[C@H](CO)Nc3ccc(-c4ccccc4F)cc3[C@@H]21,-1.48
O=C(C1CCOCC1)N1CC(=O)N2[C@H](C1)[C@@H](c1ccc(/C=C/c3ccccc3)cc1)[C@@H]2CO,-7.63*
O=C(NC1CCCC1)N1CC(=O)N2[C@H](CO)[C@H](c3ccc(-c4ccc(F)cc4)cc3)[C@@H]2C1,3.75
COc1cccc(NC(=O)C[C@@H]2CC[C@@H]3[C@@H](COc4ccc(NS(=O)(=O)c5cccc(F)c5)cc4C(=O)N3C)O2)c1,-0.651
CCCC#Cc1ccc([C@H]2[C@@H](CO)N3CCCCN(Cc4cncnc4)C[C@H]23)cc1,-1.76
COc1cccc(C#Cc2ccc([C@H]3[C@@H](CO)N4C(=O)CN(C(=O)c5ccccc5)C[C@H]34)cc2)c1,-3.81*
O=S(=O)(c1ccc(-c2ccccc2)cc1)N1C[C@@H]2N[C@H](C1)C2c1ccc(-c2ccncc2)cc1 (stereo partly drawn),1.08
CCCNC(=O)N1[C@@H]2CN(C(=O)c3ccncc3)c3ccccc3[C@@H]2[C@@H]1CO,1.45
